In PubChem BioAssay (EPA / NIEHS):
The source made the active and inactive calls. The calls were made as follows: active = hit-call score of the fitted dose curve at least 0.9, where 1 is the maximum; inactive = score below 0.9.

Assay: ATG_ERE_CIS: Attagene CIS-FACTORIAL HepG2 Assay for Estrogen Response Element (ERE) (AID 2282940)
Conditions: HepG2 ERE cis-reporter, Attagene RNA transcript; actives raise or lower the signal
How it was run: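 HepG2 cells transiently transfected with cis-promoter-driven multiplexed reporter transcription units report endogenous TF activity. After 24 h compound exposure, reporter mRNA is quantified by RT-PCR with capillary electrophoresis fluorescence; bidirectional fitting versus DMSO baseline.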

outcome, inactive:
C=CC(C)(C)C
CCCCCCCCCCCCCOP(=O)(O)O
CC(C)=CCC[C@H](C)CCO
NC(=O)OCC(COC(N)=O)c1ccccc1
CCCCC(CC)COCC1CO1 (centres undefined)
CC=CC(=O)N(CC)c1ccccc1C
CN1C(=O)N(C)C(O)C1O (centres undefined)
COc1ccc2nc(N)sc2c1
CCOCC(=O)O
Nc1ncn([C@@H]2O[C@H](CO)[C@@H](O)[C@H]2O)c(=O)n1
OC1CCCC1
Cc1ccc(C(C)c2ccc(C)c(C)c2)cc1C
CC(C)CCCC(C)CC=O (centres undefined)
CC(=O)NS(=O)(=O)c1ccc(N)cc1
CCCCCCCC/C=C\CCCCCCCC(=O)OCCO
C[C@]12CCC(=O)C=C1CC[C@@H]1[C@@H]2C(=O)C[C@@]2(C)[C@H]1CC[C@]2(O)C(=O)CO
CCN(CC#N)c1cccc(C)c1
CC1(C)S[C@@H]2[C@H](NC(=O)COc3ccccc3)C(=O)N2[C@H]1C(=O)O
COc1c2ccoc2cc2oc(=O)ccc12
O=c1[nH]nc(-c2ccc([N+](=O)[O-])o2)o1
C=C[Si](OC(C)=O)(OC(C)=O)OC(C)=O

AC50, active:
CC(=O)OCC(=O)[C@@]12N=C(C)O[C@@H]1C[C@H]1[C@@H]3CCC4=CC(=O)C=C[C@]4(C)[C@H]3[C@@H](O)C[C@@]12C 34.2 µM
O=c1c2ccccc2oc2ccccc12 26.4 µM
O=C1c2ccccc2C(=O)C1c1nc2ccccc2c(Br)c1O 6.37 µM
